Laboratory results: PubChem BioAssay (Tox21)
Inconclusive results are not listed. Where a call stands in place of a potency, no number is given. Active and inactive are the calls of the source. Unless noted, the call rests on the fitted dose curve; in most records, active means well fitted curve in the direction sought with a large enough effect in the repeat runs; inconclusive means weak or mixed curves; inactive means no such curve, though single readings can be large; an effect the other way counts as inactive or inconclusive.

Legend:
[1] = molecular target: Estrogen receptor beta (Homo sapiens) (UniProt Q92731); test: qHTS assay to identify small molecule agonists of the estrogen receptor beta (ER-beta) signaling pathway (AID 1259377; active means well fitted activation curve with a large enough effect in the signal ratio in the repeat runs, not every such curve was filed as active; the % refers to the signal ratio; further: potency means the concentration at half of the fitted maximal effect)
Outline: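 Ratiometric beta-lactamase FRET read-out came after 2 h substrate loading at room temperature. It followed 16 h compound treatment at 37C of GripTite HEK293T cells carrying a UAS-bla reporter, plated in 2% charcoal-stripped FBS medium.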

[2] = qHTS assay to identify small molecule agonists of the androgen receptor (AR) signaling pathway in the presence of an antagonist - cell viability counter screen (AID 1259379); further: nearly all actives have a fitted effect of over 25% in size; further: potency means the concentration at half of the fitted maximal effect
Outline: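 Fluorescence from CellTiter-Fluor, added after 15 hr and read 1 hr later, gave cell viability. Cells were MDA-kb2 exposed to compounds (15 concentrations) in the presence of 3.0uM nilutamide at 37C, 0% CO2.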

[3] = qHTS assay to identify small molecule agonists of the estrogen receptor beta (ER-beta) signaling pathway - cell viability counter screen (AID 1259380); further: nearly all actives have a fitted effect of over 30% in size; further: potency means the concentration at half of the fitted maximal effect
Outline: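 Same-well viability counter screen. Cells: ER-beta-UAS-bla HEK293T, plated 6 hr before compound, in 2% charcoal-stripped FBS. Compound exposure 16 hr, 37C; viability by CellTiter-Glo luminescence after 30 min at room temperature.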

[4] = molecular target: Androgen receptor (Homo sapiens) (UniProt P10275); test: qHTS assay to identify small molecule agonists of the androgen receptor (AR) signaling pathway in the presence of an antagonist (AID 1259381; calls by dose curve; further: nearly all actives have a fitted effect of over 15% in size; further: potency means the concentration at half of the fitted maximal effect)
Outline: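 Cells are MDA-kb2 (human breast carcinoma, MMTV-luc, AR/GR responsive). Nilutamide is present at 3.0uM final throughout; compounds are added at 15 concentrations and incubated 16hr at 37C before ONE-Glo luminescence detection.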

[5] = qHTS assay to identify small molecule antagonists of the estrogen receptor beta (ER-beta) signaling pathway - cell viability counter screen (AID 1259382);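 further: HEK293T cells carrying ER-beta-UAS-bla reporter stimulated with estradiol; series mostly up to about 92 µM; nearly all actives have a fitted effect of over 55% in size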
Outline: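 Following a 6 hr plating period, HEK293T cells carrying a UAS-driven beta-lactamase reporter under ER-beta control received compounds and 1nM E2 (final). After 16 hr at 37C and 2 hr substrate loading, CellTiter-Glo luminescence indicated viability.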

[6] = qHTS assay to identify small molecule agonists or antagonists of the thyroid stimulating hormone receptor (TSHR) signaling pathway - wild type cell line counter screen (AID 1259384; calls by dose curve)
Outline: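 Counter screen in untransfected Hek293: compounds (15-point titration, triplicate) plus phosphodiesterase inhibitor Ro20-1724 added after 18 h plating; 30 min RT. Intracellular cAMP via competitive d2/cryptate immunoassay, 1 h incubation.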

[7] = molecular target: Thyrotropin receptor (Homo sapiens) (UniProt P16473); test: qHTS assay to identify small molecule antagonists of the thyroid stimulating hormone receptor (TSHR) signaling pathway (AID 1259385; calls by dose curve; further: nearly all actives have a fitted effect of over 20% in size; further: potency means the concentration at half of the fitted maximal effect)
Outline: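 Antagonist mode: compound-treated TSHR-expressing HEK293 cells were stimulated with 1.5 ng/mL TSH (final) in presence of Ro20-1724 for 30 min at RT. HTRF cAMP detection after 1 h; each compound tested at 15 concentrations, triplicate.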

[8] = qHTS assay to identify small molecule agonists of the estrogen receptor alpha (ER-alpha) signaling pathway in the presence of an antagonist - cell viability counter screen (AID 1259386);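 further: cells exposed to compounds for 22 h at 37 °C before the viability read; nearly all actives have a fitted effect of over 30% in size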; further: potency means the concentration at half of the fitted maximal effect
Outline: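 Cells are starved of estrogens for 5 days in charcoal-stripped serum, seeded for 24hr and co-treated with ICI-182,780 (10.0nM final) and test compounds. After 22hr at 37C, viability is read as CellTiter-Fluor fluorescence.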

[9] = molecular target: Progesterone receptor (Homo sapiens) (UniProt P06401); test: qHTS assay to identify small molecule agonists of the progesterone receptor (PR) signaling pathway (AID 1346784; calls by dose curve; further: nearly all actives have a fitted effect of over 30% in size; further: potency means the concentration at half of the fitted maximal effect)
Outline: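 Agonist qHTS: compounds pinned onto 3,000 PR-UAS-bla HEK 293T cells per well in charcoal-stripped serum medium, 16hr at 37C, then beta-lactamase activity measured by LiveBLAzer FRET fluorescence after 2 hours at room temperature.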

[10] = molecular target: Progesterone receptor (Homo sapiens) (UniProt P06401); test: qHTS assay to identify small molecule antagonists of the progesterone receptor (PR) signaling pathway (AID 1346795; active means well fitted inhibition curve with a large enough effect in the signal ratio in the repeat runs, not every such curve was filed as active; the % refers to the signal ratio; further: potency means the concentration at half of the fitted maximal effect)
Outline: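 Antagonist mode with agonist R5020 at 1 nM final and 16 hr incubation at 37C. Reporter was beta-lactamase driven by UAS in HEK293T (PR-UAS-bla), 2% charcoal-stripped serum; signal from LiveBLAzer FRET substrate, 2 hr at room temperature.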

[11] = qHTS assay to identify small molecule antagonists of the progesterone receptor (PR) signaling pathway - cell viability counter screen (AID 1346798); further: nearly all actives have a fitted effect of over 50% in size; further: potency means the concentration at half of the fitted maximal effect
Outline: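 Cytotoxicity read as CellTiter-Glo luminescence (30 min, room temperature) in the same wells as the beta-lactamase readout. HEK293T PR-UAS-bla cells in charcoal-stripped 2% FBS received compound and R5020, then 16 h at 37C, 5% CO2.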

[12] = qHTS assay to identify small molecule agonists of the progesterone receptor (PR) signaling pathway - cell viability counter screen (AID 1346799; calls by dose curve; further: nearly all actives have a fitted effect of over 45% in size)
Outline: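 Cytotoxicity measured by CellTiter-Glo luminescence (30 min, RT) in the same wells as the PR beta-lactamase agonist read. Those HEK293T cells had 16 h compound treatment at 37 C in 2% charcoal-stripped FBS medium.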

[13] = qHTS assay to identify small molecule antagonists of the TGF-beta/Smad signaling pathway - cell viability counter screen (AID 1346824); further: nearly all actives have a fitted effect of over 50% in size
Outline: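 Cytotoxicity counter-screen run in the same wells as the beta-lactamase Smad reporter read: CellTiter-Glo luminescence after 30 min at room temperature. HEK 293T SBE-bla cells had 5 hr compound exposure at 37 C with TGF-beta1 (0.25 ng/mL stock).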

[14] = qHTS assay to identify small molecule agonists of the TGF-beta/Smad signaling pathway - cell viability counter screen (AID 1346829); further: top concentration of the series differs between compounds; nearly all actives have a fitted effect of over 45% in size
Outline: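 Here the cytotoxicity of library compounds is measured in SBE-bla HEK 293T cells treated for 5 hr, using CellTiter-Glo added to wells already read for the beta-lactamase reporter.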

[15] = qHTS assay to identify small molecule agonists of the TGF-beta/Smad signaling pathway (AID 1346859; active means well fitted activation curve with a large enough effect in the signal ratio in the repeat runs, not every such curve was filed as active; the % refers to the signal ratio; further: series mostly up to about 77 µM)
Outline: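 Fluorescence (ex 405 nm; em 460 and 530 nm) was read 2 h after LiveBLAzer FRET substrate at RT. The preceding compound treatment of overnight-plated SBE-bla HEK293T cells lasted 5 h at 37 C.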

[16] = molecular target: Thyrotropin-releasing hormone receptor (Homo sapiens) (UniProt P34981); test: qHTS assay to identify small molecule antagonists of the thyrotropin-releasing hormone receptor (TRHR) signaling pathway (AID 1346877; active means well fitted inhibition curve with a large enough effect in the repeat runs, not every such curve was filed as active; further: series mostly up to about 51 µM)
Outline: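 Cells (TRHR-HEK293) are plated and kept 18 h at 37 °C/5% CO2. A calcium-sensitive dye is added for 2 h, compound follows for 5 min at room temperature, and TRH is then given at 1 nM final.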

[17] = molecular target: Thyrotropin-releasing hormone receptor (Homo sapiens) (UniProt P34981); test: qHTS assay to identify small molecule agonists of the thyrotropin-releasing hormone receptor (TRHR) signaling pathway (AID 1346891; calls by dose curve; further: series mostly up to about 58 µM)
Outline: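 Agonist-mode intracellular calcium readout: kinetic fluorescence over 3 min at 1 s intervals after compound addition to TRHR-HEK293 cells (18 h seeded, 2 h dye-loaded at 37 C). Fifteen concentrations, triplicates.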

[18] = Human pregnane X receptor (PXR) small molecule agonists, qHTS cell viability counter screen (AID 1346977); further: nearly all actives have a fitted effect of over 50% in size; further: potency means the concentration at half of the fitted maximal effect
Outline: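 Same-well viability read: CellTiter-Fluor added after 23 hr compound exposure, fluorescence measured 1 hr later. Cells were PXR-Luc HepG2 seeded at 2,000/well in 5% charcoal-stripped FBS medium, rested 5 hr before dosing at 37 C.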

[19] = molecular target: Estrogen receptor (Homo sapiens) (UniProt P03372); test: qHTS assay to identify small molecule agonists of the estrogen receptor alpha (ER-alpha) signaling pathway in the presence of an antagonist (AID 1259383; calls by dose curve; further: top concentration of the series differs between compounds; nearly all actives have a fitted effect of over 15% in size)
Outline: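 Cells are hormone-deprived for 5 days (charcoal-stripped FBS, no phenol red), plated for 24hr, spiked with 10.0nM ICI-182,780, then dosed at 15 concentrations. After 22hr at 37C, ONE-Glo luminescence reports ERE-luciferase activity.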

[20] = molecular target: Estrogen receptor beta (Homo sapiens) (UniProt Q92731); test: qHTS assay to identify small molecule antagonists of the estrogen receptor beta (ER-beta) signaling pathway (AID 1259378; active means well fitted inhibition curve with a large enough effect in the signal ratio in the repeat runs, not every such curve was filed as active; the % refers to the signal ratio)
Outline: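 Antagonist mode: compounds added to beta-lactamase reporter HEK293T ER-beta-UAS cells stimulated with E2 (1nM final), 16 hr at 37C. LiveBLAzer B/G FRET substrate, 2 hours room temperature, fluorescence read-out.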

Chain of Estrogen receptor (Homo sapiens) (P03372 whole entry, looked up): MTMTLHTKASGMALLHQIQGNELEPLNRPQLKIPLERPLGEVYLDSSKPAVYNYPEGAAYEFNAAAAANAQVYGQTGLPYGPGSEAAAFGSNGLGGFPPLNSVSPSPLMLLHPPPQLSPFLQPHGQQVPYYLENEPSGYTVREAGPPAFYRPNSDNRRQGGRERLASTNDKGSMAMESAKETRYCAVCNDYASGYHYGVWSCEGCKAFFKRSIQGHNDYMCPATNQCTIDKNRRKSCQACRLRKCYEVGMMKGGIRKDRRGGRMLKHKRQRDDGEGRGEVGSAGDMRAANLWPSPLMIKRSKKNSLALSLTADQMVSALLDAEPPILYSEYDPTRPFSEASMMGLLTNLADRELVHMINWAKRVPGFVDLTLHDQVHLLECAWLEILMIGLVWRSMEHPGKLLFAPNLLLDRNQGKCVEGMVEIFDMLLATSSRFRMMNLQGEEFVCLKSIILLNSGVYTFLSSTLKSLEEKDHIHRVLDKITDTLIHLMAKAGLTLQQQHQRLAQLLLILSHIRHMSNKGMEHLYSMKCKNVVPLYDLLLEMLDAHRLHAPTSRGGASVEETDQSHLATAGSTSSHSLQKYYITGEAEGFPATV
Chain of Androgen receptor (Homo sapiens) (P10275 whole entry, looked up): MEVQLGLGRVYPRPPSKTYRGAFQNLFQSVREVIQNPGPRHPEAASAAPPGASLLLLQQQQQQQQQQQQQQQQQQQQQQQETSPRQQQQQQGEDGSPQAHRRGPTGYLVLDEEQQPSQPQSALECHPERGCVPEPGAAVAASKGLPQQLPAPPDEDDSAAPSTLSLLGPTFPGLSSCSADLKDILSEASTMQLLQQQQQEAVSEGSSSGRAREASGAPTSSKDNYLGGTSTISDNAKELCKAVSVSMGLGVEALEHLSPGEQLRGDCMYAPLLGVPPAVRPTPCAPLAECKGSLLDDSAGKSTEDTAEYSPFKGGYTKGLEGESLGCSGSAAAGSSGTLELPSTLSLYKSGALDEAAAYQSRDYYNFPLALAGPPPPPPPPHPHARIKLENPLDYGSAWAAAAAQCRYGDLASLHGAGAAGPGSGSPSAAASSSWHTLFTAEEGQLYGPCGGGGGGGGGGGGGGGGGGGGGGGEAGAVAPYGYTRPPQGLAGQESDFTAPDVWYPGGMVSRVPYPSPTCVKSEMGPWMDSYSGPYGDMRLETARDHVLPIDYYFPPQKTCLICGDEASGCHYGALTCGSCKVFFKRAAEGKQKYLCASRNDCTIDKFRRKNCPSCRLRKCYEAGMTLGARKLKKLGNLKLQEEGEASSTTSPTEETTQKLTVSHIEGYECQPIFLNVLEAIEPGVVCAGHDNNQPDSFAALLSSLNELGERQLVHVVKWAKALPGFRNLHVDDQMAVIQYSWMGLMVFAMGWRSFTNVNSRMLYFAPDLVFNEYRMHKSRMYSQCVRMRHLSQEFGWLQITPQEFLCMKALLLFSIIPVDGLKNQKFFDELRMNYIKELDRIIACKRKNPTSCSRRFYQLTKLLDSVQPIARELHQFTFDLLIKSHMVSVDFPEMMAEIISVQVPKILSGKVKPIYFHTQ
Chain of Thyrotropin receptor (Homo sapiens) (P16473 whole entry, looked up): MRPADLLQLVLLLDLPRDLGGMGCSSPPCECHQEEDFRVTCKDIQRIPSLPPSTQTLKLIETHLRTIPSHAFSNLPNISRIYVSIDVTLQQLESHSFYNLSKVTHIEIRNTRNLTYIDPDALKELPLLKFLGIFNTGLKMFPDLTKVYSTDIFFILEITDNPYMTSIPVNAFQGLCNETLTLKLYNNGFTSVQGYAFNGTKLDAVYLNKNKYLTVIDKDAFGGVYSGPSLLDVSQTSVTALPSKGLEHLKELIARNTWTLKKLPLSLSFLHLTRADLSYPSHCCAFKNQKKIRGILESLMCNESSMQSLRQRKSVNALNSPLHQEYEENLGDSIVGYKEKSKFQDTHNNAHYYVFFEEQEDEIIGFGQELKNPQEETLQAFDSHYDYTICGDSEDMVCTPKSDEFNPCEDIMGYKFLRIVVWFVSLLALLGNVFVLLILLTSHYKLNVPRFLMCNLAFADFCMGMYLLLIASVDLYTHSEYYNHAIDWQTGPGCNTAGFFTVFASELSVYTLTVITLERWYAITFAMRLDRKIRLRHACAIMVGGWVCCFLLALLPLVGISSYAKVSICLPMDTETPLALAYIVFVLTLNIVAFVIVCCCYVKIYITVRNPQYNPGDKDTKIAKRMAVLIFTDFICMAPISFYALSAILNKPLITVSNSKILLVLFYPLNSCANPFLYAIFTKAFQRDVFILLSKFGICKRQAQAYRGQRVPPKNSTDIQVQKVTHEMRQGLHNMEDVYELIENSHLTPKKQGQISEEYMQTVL
Chain of Estrogen receptor beta (Homo sapiens) (Q92731 whole entry, looked up): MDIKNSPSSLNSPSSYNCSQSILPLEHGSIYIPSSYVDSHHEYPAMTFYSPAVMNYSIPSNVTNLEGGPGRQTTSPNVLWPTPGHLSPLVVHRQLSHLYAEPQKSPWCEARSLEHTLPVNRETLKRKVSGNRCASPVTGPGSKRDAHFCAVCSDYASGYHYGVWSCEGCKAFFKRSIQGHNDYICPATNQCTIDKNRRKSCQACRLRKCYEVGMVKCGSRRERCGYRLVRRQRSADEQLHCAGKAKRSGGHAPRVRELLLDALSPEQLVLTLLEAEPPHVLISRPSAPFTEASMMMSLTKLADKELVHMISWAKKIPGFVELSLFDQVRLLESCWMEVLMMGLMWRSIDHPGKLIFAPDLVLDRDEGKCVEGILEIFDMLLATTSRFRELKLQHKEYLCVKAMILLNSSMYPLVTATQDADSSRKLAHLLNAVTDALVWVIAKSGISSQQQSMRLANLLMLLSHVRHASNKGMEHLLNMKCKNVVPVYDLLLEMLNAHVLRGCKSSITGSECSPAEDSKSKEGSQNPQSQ
Chain of Thyrotropin-releasing hormone receptor (Homo sapiens) (P34981 whole entry, looked up): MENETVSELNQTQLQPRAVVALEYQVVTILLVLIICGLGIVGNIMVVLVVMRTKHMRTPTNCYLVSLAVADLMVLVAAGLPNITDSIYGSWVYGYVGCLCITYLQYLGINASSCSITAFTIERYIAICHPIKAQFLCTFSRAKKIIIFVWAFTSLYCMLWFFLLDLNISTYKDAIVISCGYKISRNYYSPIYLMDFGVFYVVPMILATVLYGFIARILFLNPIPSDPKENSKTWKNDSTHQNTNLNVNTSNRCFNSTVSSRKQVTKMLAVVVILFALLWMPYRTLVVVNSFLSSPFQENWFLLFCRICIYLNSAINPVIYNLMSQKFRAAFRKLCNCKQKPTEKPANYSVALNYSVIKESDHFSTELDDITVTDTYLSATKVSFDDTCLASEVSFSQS
Chain of Progesterone receptor (Homo sapiens) (P06401 whole entry, looked up): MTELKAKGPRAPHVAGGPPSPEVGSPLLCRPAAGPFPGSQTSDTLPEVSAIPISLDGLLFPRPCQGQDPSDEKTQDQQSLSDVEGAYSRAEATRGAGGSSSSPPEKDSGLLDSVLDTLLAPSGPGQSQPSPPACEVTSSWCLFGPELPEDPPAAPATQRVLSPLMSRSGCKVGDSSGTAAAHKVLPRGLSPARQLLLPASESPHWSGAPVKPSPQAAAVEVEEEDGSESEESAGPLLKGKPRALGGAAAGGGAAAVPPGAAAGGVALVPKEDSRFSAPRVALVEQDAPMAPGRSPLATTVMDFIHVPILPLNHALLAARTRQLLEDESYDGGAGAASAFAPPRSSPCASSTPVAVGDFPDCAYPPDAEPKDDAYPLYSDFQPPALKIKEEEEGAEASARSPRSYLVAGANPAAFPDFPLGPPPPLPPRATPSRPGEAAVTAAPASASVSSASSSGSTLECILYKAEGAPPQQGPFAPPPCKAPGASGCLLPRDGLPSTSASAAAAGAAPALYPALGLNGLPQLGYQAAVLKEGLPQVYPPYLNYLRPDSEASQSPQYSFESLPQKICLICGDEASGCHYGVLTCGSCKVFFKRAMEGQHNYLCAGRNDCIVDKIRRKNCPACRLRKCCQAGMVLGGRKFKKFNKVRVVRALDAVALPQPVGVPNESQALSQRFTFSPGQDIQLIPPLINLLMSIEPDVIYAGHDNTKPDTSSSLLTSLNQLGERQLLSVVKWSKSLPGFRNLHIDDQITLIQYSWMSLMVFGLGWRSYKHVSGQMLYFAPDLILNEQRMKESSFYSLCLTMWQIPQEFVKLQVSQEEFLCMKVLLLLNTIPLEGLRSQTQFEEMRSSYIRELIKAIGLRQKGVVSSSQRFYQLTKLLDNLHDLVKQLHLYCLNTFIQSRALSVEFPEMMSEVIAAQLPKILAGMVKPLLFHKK

Row | Structure (SMILES) | Potency [1] | Potency [2] | Potency [3] | Potency [4] | Potency [5] | outcome [6] | Potency [7] | Potency [8] | Potency [9] | Potency [10] | Potency [11] | Potency [12] | Potency [13] | Potency [14] | outcome [15] | Potency [16] | Potency [17] | Potency [18] | Potency [19] | Potency [20]
1 | N#CC(Cl)Cl | inactive | inactive | inactive | 47.3 µM (active) | inactive | inactive | inactive | inactive | 5.3 µM (active) | inactive | inactive | inactive | inactive | inactive | inactive | inactive | inactive | inactive | – | –
2 | CCCN(CCC)CCc1c[nH]c2ccccc12 | inactive | inactive | – | – | inactive | inactive | inactive | inactive | inactive | – | – | – | inactive | inactive | inactive | inactive | inactive | – | inactive | –
3 | Cc1c(Cl)c(=O)oc2cc(OP(=O)(OCCCl)OCCCl)ccc12 | inactive | – | – | – | inactive | inactive | inactive | inactive | inactive | 7.5 µM (active) | – | – | inactive | inactive | – | – | – | inactive | inactive | –
4 | O=c1c(C2CC(c3ccc(-c4ccc(Br)cc4)cc3)Cc3ccccc32)c(O)sc2ccccc12 (stereo unspecified) | inactive | 29.8 µM (active) | – | inactive | inactive | inactive | inactive | – | inactive | – | – | – | inactive | inactive | inactive | inactive | inactive | 18.8 µM (active) | inactive | –
5 | C[C@]12CC[C@@H]3c4ccc(OC(=O)N(CCCl)CCCl)cc4CC[C@H]3[C@@H]1CC[C@@H]2O | 0.266 µM (active) | inactive | inactive | – | inactive | inactive | – | inactive | inactive | – | inactive | – | inactive | inactive | inactive | inactive | inactive | inactive | – | –
6 | CC(C)OC(=S)S | inactive | inactive | – | – | inactive | inactive | inactive | inactive | – | – | 7.7 µM (active) | – | inactive | inactive | inactive | inactive | inactive | inactive | inactive | –
7 | CC(C)(C)C(O)/C(=C\c1ccc(Cl)cc1Cl)n1cncn1 (stereo unspecified) | inactive | – | 74 µM (active) | – | – | – | – | – | – | – | – | – | inactive | inactive | inactive | – | – | 74 µM (active) | inactive | –
8 | O=C/C(Cl)=C(/Cl)C(=O)O | inactive | inactive | – | – | inactive | inactive | – | inactive | inactive | inactive | inactive | inactive | inactive | inactive | inactive | inactive | inactive | inactive | inactive | –
9 | COC(=O)N(C(=O)N1CO[C@@]2(C(=O)OC)Cc3cc(Cl)ccc3C2=N1)c1ccc(OC(F)(F)F)cc1 | inactive | inactive | inactive | inactive | inactive | – | inactive | inactive | – | – | – | – | inactive | inactive | inactive | – | – | inactive | inactive | –
10 | BrCC(Br)c1ccccc1 (stereo unspecified) | – | inactive | inactive | inactive | inactive | inactive | – | inactive | inactive | inactive | inactive | inactive | inactive | inactive | inactive | – | – | inactive | inactive | inactive
11 | CCOP(=S)(OCC)SCCS(=O)(=O)CC | inactive | inactive | inactive | – | inactive | inactive | inactive | inactive | inactive | 48.6 µM (active) | inactive | inactive | inactive | inactive | inactive | inactive | inactive | inactive | inactive | –
12 | CCC(C)c1cc([N+](=O)[O-])cc([N+](=O)[O-])c1OC(=O)C=C(C)C (stereo unspecified) | inactive | 54.5 µM (active) | inactive | – | inactive | inactive | inactive | 54.5 µM (active) | inactive | 12.2 µM (active) | – | – | inactive | inactive | – | inactive | inactive | 27.3 µM (active) | – | –
13 | [Cl][Sb]([Cl])[Cl] | inactive | 24.3 µM (active) | inactive | – | inactive | inactive | – | 54.5 µM (active) | inactive | – | – | – | inactive | inactive | inactive | inactive | inactive | inactive | – | –
14 | COC[C@H](C)N(C(=O)CCl)c1c(C)csc1C | inactive | inactive | inactive | – | inactive | – | – | inactive | inactive | inactive | inactive | inactive | inactive | inactive | inactive | inactive | inactive | inactive | inactive | –
15 | N#CCCC(Br)(C#N)CBr (stereo unspecified) | inactive | – | 43.3 µM (active) | – | – | inactive | 54.5 µM (active) | – | – | – | – | inactive | inactive | inactive | inactive | – | inactive | – | inactive | –
